Assay results reported in PubChem BioAssay AID1159580 (chemical genetic matrix, 2015).
Where “and” joins values, the source holds several entries; their conditions need not be identical. Equal entries are not always repeated. Out of some 5,500 compounds screened, about 2,000 (36%) were called active. Roughly 18% stayed inconclusive and do not appear here. No stated cut-off is given here; in the data, active means normalized growth mostly below about 0.91 (no sharp cut-off); inconclusive means no clear call, values can overlap the other calls; inactive means mostly above about 0.92. The list shows a part of the results.

Experiment: chemical genetic growth profiling, strain panel (AID 1159580);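 further: tested at 20 µM; growth read once vehicle control cultures reached saturation at 30 °C; 1 = growth at the plate median or of vehicle wells; lower values mean less growth of the strain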
Conditions: S. cerevisiae deletion strains, growth OD

Measured: normalized growth

CCC[C@@H]1C[C@@H](C(=O)N[C@H]([C@H]2O[C@H](SC)[C@H](O)[C@@H](O)[C@H]2O)[C@H](C)O)N(C)C1
inactive: locus YAL021C, strain ccr4, active compounds read low 0.981 | locus YAL026C, strain drs2, active compounds read low 0.99 | locus YAL030W, strain snc1, active compounds read low 0.984 | locus YBL061C, strain skt5, active compounds read low 0.981 | locus YBR009C, strain hhf1, active compounds read low 1.01 | locus YBR021W, strain FUR4, active compounds read low 1.01 | locus YBR023C, strain chs3, active compounds read low 0.977 | locus YBR171W, strain sec66, active compounds read low 0.962 | locus YBR229C, strain ROT2, active compounds read low 0.991 | locus YBR231C, strain swc5, active compounds read low 0.981 | locus YBR279W, strain paf1, active compounds read low 0.985 | locus YCL011C, strain gbp2, active compounds read low 0.997 | locus YCL016C, strain dcc1, active compounds read low 1.03 | locus YCL029C, strain bik1, active compounds read low 0.996 | locus YCL061C, strain MRC1, active compounds read low 0.969 | locus YCL069W, strain vba3, active compounds read low 0.971 | locus YCR088W, strain abp1, active compounds read low 0.973 | locus YDL005C, strain med2, active compounds read low 0.979 | locus YDL035C, strain GPR1, active compounds read low 1.02 | locus YDL040C, strain nat1, active compounds read low 0.975 | locus YDL074C, strain BRE1, active compounds read low 1.03 | locus YDL101C, strain DUN1, active compounds read low 0.983 | locus YDL134C, strain PPH21, active compounds read low 1 | locus YDL185W, strain tfp1, active compounds read low 0.979 | locus YDL192W, strain arf1, active compounds read low 0.98 | locus YDR001C, strain nth1, active compounds read low 0.958 | locus YDR069C, strain doa4, active compounds read low 0.965 | locus YDR101C, strain arx1, active compounds read low 1.01 | locus YDR137W, strain rgp1, active compounds read low 0.983 | locus YDR150W, strain NUM1, active compounds read low 1 | locus YDR159W, strain sac3, active compounds read low 1.01 | locus YDR162C, strain NBP2, active compounds read low 1.01 | locus YDR195W, strain ref2 0.922 | locus YDR297W, strain sur2, active compounds read low 0.975 | locus YDR318W, strain mcm21, active compounds read low 0.989 | locus YDR334W, strain swr1, active compounds read low 0.929 | locus YDR335W, strain msn5, active compounds read low 0.974 | locus YDR388W, active compounds read low 0.992 | locus YDR392W, strain spt3, active compounds read low 1.04 | locus YDR502C, strain sam2, active compounds read low 0.991 | locus YEL003W, strain gim4, active compounds read low 0.952 | locus YEL037C, strain rad23, active compounds read low 0.983 | locus YEL061C, strain CIN8 (second series), active compounds read low 0.962 | locus YEL061C, strain CIN8, active compounds read low 1.01 | locus YER015W, strain faa2, active compounds read low 1.01 | locus YER016W, strain bim1, active compounds read low 0.987 | locus YER110C, active compounds read low 0.983 | locus YER111C, strain swi4, active compounds read low 0.98 | locus YER155C, strain BEM2 (second series), active compounds read low 0.986 | locus YER155C, strain BEM2, active compounds read low 0.975 | locus YER167W, strain BCK2, active compounds read low 1.02 | locus YFR010W, strain ubp6, active compounds read low 0.974 | locus YGL078C, strain dbp3, active compounds read low 0.981 | locus YGL086W, strain mad1, active compounds read low 1 | locus YGL167C, strain pmr1, active compounds read low 0.959 | locus YGL173C, strain kem1, active compounds read low 0.973 | locus YGL227W, strain vid30, active compounds read low 0.978 | locus YGL240W, strain doc1, active compounds read low 0.958 | locus YGL248W, strain PDE1, active compounds read low 0.986 | locus YGL253W, strain hxk2, active compounds read low 0.992 | locus YGR078C, strain PAC10, active compounds read low 0.993 | locus YGR135W, strain pre9, active compounds read low 0.955 | locus YGR252W, strain gcn5, active compounds read low 0.943 | locus YHR013C, strain ard1, active compounds read low 0.993 | locus YHR027C, strain rpn1, active compounds read low 0.981 | locus YHR030C, strain SLT2, active compounds read low 1.01 | locus YHR079C, strain IRE1 (second series), active compounds read low 0.998 | locus YHR079C, strain IRE1, active compounds read low 1.03 | locus YHR094C, strain hxt1, active compounds read low 0.998 | locus YHR129C, strain ARP1, active compounds read low 0.981 | locus YHR142W, strain chs7, active compounds read low 0.995 | locus YHR200W, strain rpn10, active compounds read low 0.993 | locus YIL066C, strain RNR3, active compounds read low 0.991 | locus YIL073C, strain SPO22, active compounds read low 1 | locus YIL125W, strain kgd1, active compounds read low 0.985 | locus YIR030C, strain dcg1, active compounds read low 0.99 | locus YJL092W, strain hpr5, active compounds read low 0.977 | locus YJL095W, strain BCK1 (second series), active compounds read low 0.978 | locus YJL095W, strain BCK1, active compounds read low 0.98 and 1.02 | locus YJL115W, strain asf1, active compounds read low 0.977 | locus YJL129C, strain trk1, active compounds read low 0.984 | locus YJL134W, strain LCB3, active compounds read low 0.998 | locus YJL154C, strain vps35, active compounds read low 0.969 | locus YJL164C, strain tpk1, active compounds read low 1.01 | locus YJL166W, strain qcr8, active compounds read low 0.934 | locus YJL168C, strain set2, active compounds read low 0.992 | locus YJL187C, strain SWE1 (second series), active compounds read low 0.984 | locus YJR043C, strain POL32, active compounds read low 1.01
